Source: PubChem (National Center for Advancing Translational Sciences (NCATS))
SW480 rerep: induces DNA re-replication in SW480 colon adenocarcinoma cells. 340,000 tested, 1.8% active. AID 624297. SW480 DNA re-replication, Hoechst DNA content imaging, 48 h. Potency, µM (highest dose often 46.1 µM), for the others: at the highest dose re-replication activation, hits mostly activators; further: % of control where 0% means no effect; nearly all actives have a fitted effect of over 55% in size
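DNA re-replication was detected as more nuclei of elevated Hoechst intensity after 48 hr exposure to compound (23 nL pinned per well of 250 cells).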
HT1080NT lethal: kills 2HG-producing HT-1080-NT fibrosarcoma cells; HT-1080-NT fibrosarcoma viability, CellTiter-Glo ATP luminescence, 48 h; Potency, µM (series often up to 46.1 µM), without a hit: at the highest dose activity, negative = less viability, most hits filed as cytotoxic; 360,000 tested, 1.6% active;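 further: NT is the 2HG producing partner of a matched IDH1 knockdown line; 0% = DMSO-treated cells and -100% = media-only wells without cells; nearly all actives have a fitted effect of over 55% in size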
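Toxicity toward the 2HG-producing NT line was scored as %Activity, normalised to DMSO and no-cell wells, from CellTiter-Glo luminescence after 48 hours' treatment.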
KB-V1 cytotox: KB-V1 MDR subline cytotoxicity; Potency, µM (series often up to 46.1 µM), most hits filed as cytotoxic; 400,000 tested, 3.4% active; KB-V1 MDR cells viability, CellTiter-Glo, 72 h; further: on the % scale 0 is the no-effect control and ±100 the full control effect; nearly all actives have a fitted effect of over 60% in size
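KB-V1, DMEM (no phenol red) + 10% FBS; cpd pin-transferred, titration series; 72 h, 37 degrees C; CellTiter-Glo, luminescence. Data normalized, curve-fit.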
MCF10A rereplic: inducers of DNA re-replication in MCF 10A breast cells. Potency, µM (highest dose often 46.1 µM), for the others: top-dose activity, positive = re-replication, usual class: activators. AID 624296. 350,000 tested, 2.9% active. MCF 10A DNA re-replication, Hoechst nuclear intensity, 48 h; further: % of control where 0% means no effect; nearly all actives have a fitted effect of over 50% in size
KB-3-1 cytotox: kills parental KB-3-1 adenocarcinoma cells; KB-3-1 viability, CellTiter-Glo ATP luminescence, 72 h; Potency, µM (highest dose often 46.1 µM), hits mostly cytotoxic; 400,000 tested, 1.4% active; AID 1347075; further: on the % scale 0 is the no-effect control and ±100 the full control effect; nearly all actives have a fitted effect of over 60% in size
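Here the drug-naive KB-3-1 line serves as comparator for MDR sub-line selectivity; cells received compound titrations, 72 h at 37 °C, then CellTiter-Glo readout.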
HT1080 IDH1KD tx: kills HT-1080 cells with IDH1 knockdown. HT-1080 IDH1 knockdown viability, ATP luminescence, 48 h. Potency, µM (series often up to 46.1 µM), without a hit: at the top dose activity, negative = toxicity, most hits filed as cytotoxic. 360,000 tested, 2% active. AID 686971;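 further: 0% = DMSO wells and -100% = cell-free medium wells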
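Viability of IDH1-knockdown HT-1080 fibrosarcoma cells was assessed by CellTiter-Glo after 48 h at 37 °C with titrated compound; concentration-effect curves were classified by fit quality and response size.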
Starred values were filed as active, the others as inactive; i = inactive; u = inconclusive; x = no result given. In the library only some 7.9% were active in any assay of this set; here they are far more common. The call rests on the fitted dose curve; in most records, active means well fitted curve in the direction sought with a large enough effect; inconclusive means small, poorly fitted or top-dose-only effect, or another doubt; inactive means no such curve, though single readings can be large; an effect the other way counts as inactive or inconclusive. Potency means the concentration at half of the fitted maximal effect.

SMILES | SW480 rerep | HT1080NT lethal | KB-V1 cytotox | MCF10A rereplic | KB-3-1 cytotox | HT1080 IDH1KD tx
CCNc1ccc(C(=O)OCC(=O)NCc2ccccc2Cl)cc1[N+](=O)[O-] | -6% | 7% | i | u | i | 5%
COc1cccc(C2C(C(=O)c3cc4ccccc4o3)=C(O)C(=O)N2c2cc(C)on2)c1 (stereo not given) | -11% | u | i | 18µM* | i | -3%
CC(=O)NC(c1cccs1)c1cc([N+](=O)[O-])c2cccnc2c1O (stereo not given) | u | u | i | u | u | 10µM*
Cc1nc2ccc(NC(=S)NCc3ccccc3)cc2nc1C | -1% | 7% | u | 4% | i | -15%
O=C1CN(C(=O)c2cc(Br)c(Br)s2)c2ccccc2N1 | u | u | u | u | u | 21µM*
COc1ccc(CCn2c(N3CCN(C)CC3)nc3c2c(=O)[nH]c(=O)n3C)cc1 | -7% | 11% | i | 4% | i | 11%
CCOC(=O)Cn1c(=O)oc2cc(S(=O)(=O)N3CCN(c4ccc(Cl)cc4)CC3)ccc21 | x | x | i | x | i | x
C=C(C)CCC1(C)NC(=O)N(c2ccccc2)N1 (stereo not given) | -33% | 9.2µM* | i | u | i | 15µM*
CSc1ccc(/C=N/N2CCN(Cc3ccc(C)cc3C)CC2)cc1 | 5% | 1% | i | 1% | i | -1%
COc1ccc(-c2sc3ccc(N4CCOCC4)cc3c2C#Cc2ccsc2)cc1 | 6% | -22% | i | u | i | -21%
Cc1ccc(Cl)c(NC(=O)CCl)c1Cl | 11% | -27% | i | 4% | 23µM* | -10%
CC(Oc1ccccc1Cl)C(=O)/C=C/N(C)C (stereo not given) | -3% | -17% | u | 18µM* | i | u
Cc1ccc(N(C)C(=O)CN2C(=O)CCc3cc(S(=O)(=O)N4CCOCC4)ccc32)cc1 | x | x | i | x | i | x
CC(C)(C)C(=O)Nc1nc(-c2ccccc2)ns1 | -6% | -25% | 15µM* | u | u | -19%
C=CCNC1=C2C[C@@H](C)C[C@H](OC)[C@H](O)[C@@H](C)/C=C(\C)[C@H](OC(N)=O)[C@@H](OC)/C=C\C=C(/C)C(=O)NC(=CC1=O)C2=O | 3% | x | x | 0.067µM* | x | x
CC(=O)Nc1ccc(NC(=O)CCN2C(=O)c3ccccc3C2=O)cc1 | -38% | 2% | i | 0.58µM* | i | 0%
CN(C)c1ccc(NC(=O)Nc2cccc(Cl)c2)cc1 | -1% | u | 13µM* | -2% | i | -10%
CCOC(=O)c1cccc(NC(=O)NC2COc3ccccc3C2)c1 (stereo not given) | x | x | i | x | i | x
COC(=O)c1ccc(NC(=O)COc2ccccc2C(=O)Nc2ccccc2)cc1 | x | x | i | x | i | x
Cc1sc(N)nc1-c1cccc([N+](=O)[O-])c1 | x | x | i | x | i | x
Cc1ccc(NC(=S)NCCSc2ccc(Cl)cc2)c(C)c1 | u | 3% | i | 23µM* | i | 0%
Cc1nn(Cc2c(F)c(F)c(F)c(F)c2F)c(C)c1NC(=O)c1cccc(COc2ccccc2Cl)c1 | -2% | u | 2.6µM* | -4% | i | -28%
c1ccc(Nc2nc(Nc3ccccc3)nc(-n3cccn3)n2)cc1 | x | x | i | x | u | x
CC(C)C1C(=O)Nc2ccc(S(=O)(=O)NCc3ccc(Cl)cc3)cc21 (stereo not given) | x | x | i | x | i | x
CC(C)c1ccc(NC(=S)NC2CCN(Cc3ccccc3)CC2)cc1 | u | u | 21µM* | 28% | u | u
SMILES | SW480 rerep | HT1080NT lethal | KB-V1 cytotox | MCF10A rereplic | KB-3-1 cytotox | HT1080 IDH1KD tx
O=C(CC1C(=O)NCCN1Cc1ccccc1)NC1CCCCC1 (stereo not given) | x | 1% | i | x | i | 7%
Cc1ccc2c(n1)sc1c(=O)n(-c3cccc(C(F)(F)F)c3)nnc12 | x | x | i | x | i | x
C#CCSc1nccc(-c2nn(-c3ccc(C)cc3)ccc2=O)n1 | 35% | -8% | u | u | i | -23%
COc1cc(/C=N/NC(=O)NC23CC4CC(CC(C4)C2)C3)ccc1O | -5% | 26µM* | i | 4% | i | u
O=C(CCNS(=O)(=O)c1ccc(OC(F)(F)F)cc1)N1CCN(C/C=C/c2ccccc2)CC1 | 2% | -2% | 6.5µM* | u | u | -11%
Cc1cc2n(n1)CCCN2C(=O)Nc1cccc(C)c1C | x | x | i | x | i | x
O=C(Nc1ccc(C(=O)OC[C@@H]2CCCN3CCCC[C@H]23)cc1)c1cccc(Br)c1 | -5% | -11% | i | 23µM* | i | -6%
CCOc1cc(/C=C2\CCC/C(=C\c3cc(Cl)c(O)c(OCC)c3)C2=O)cc(Cl)c1O | u | 7.3µM* | u | u | u | 5.8µM*
CCn1cc(C(=O)N2CCN(c3ccc(OC)cc3)CC2)c2cc(OC)c(OC)cc2c1=O | -2% | 0% | u | -3% | i | 5%
Cc1ccc(C(C[N+](=O)[O-])c2c(-c3ccccc3O)[nH][nH]c2=O)cc1 (stereo not given) | 15µM* | u | u | 12µM* | u | 9.2µM*
Cc1ccc(NC(=O)c2cc(C)n(-c3ccccc3)c2C)cc1 | 3% | u | i | 3.3µM* | i | u
COc1ccc2nc(C(F)(F)Cl)c(C#N)c(N)c2c1 | u | -10% | i | u | i | -18%
COc1ccccc1C(=O)NCC(=O)N/N=C/c1ccncc1 | 5% | 15% | i | 0% | i | 20%
NS(=O)(=O)c1ccc(Sc2ccccn2)c([N+](=O)[O-])c1 | -26% | 9% | i | -6% | i | 6%
Cc1cc(Cl)ccc1NC(=O)c1cccc(NC(=O)N2CCSc3ncccc32)c1 | x | x | i | x | i | x
COC(=O)CCc1c(C)c(C(=O)c2cc(OC)c(OC)c(OC)c2)c2ccccn12 | 10µM* | u | i | u | i | u
COc1ccc(-c2[nH]c(-c3ccccc3)nc2SCC(=O)NCc2ccco2)cc1OC | 1% | 0% | u | 3% | i | -10%
COc1cccc(CNC(=O)c2[nH]c3cc(C)ccc3c2Sc2ccccc2)c1 | x | x | i | x | i | x
Cc1ccn2c(NC3CCCCC3)c(-c3cccc(-c4cccc(Cl)c4)c3)nc2c1 | u | u | i | 21µM* | i | u
